Test in all cases: DAPPL (digital affinity profiling via proximity ligation, sequencing); 10 mM Tris-HCl pH 7.5, 50 mM NaCl, 1 mM DTT, 4% glycerol, room temperature, 30 min; GST-TFs on glutathione beads, 16-mer random dsDNA library, 0.1% formaldehyde crosslink after washing; high values mean tight binding
One test concerns the target T1, FLI1 (Homo sapiens, UniProt Q01543 1-452).
T1 sequence: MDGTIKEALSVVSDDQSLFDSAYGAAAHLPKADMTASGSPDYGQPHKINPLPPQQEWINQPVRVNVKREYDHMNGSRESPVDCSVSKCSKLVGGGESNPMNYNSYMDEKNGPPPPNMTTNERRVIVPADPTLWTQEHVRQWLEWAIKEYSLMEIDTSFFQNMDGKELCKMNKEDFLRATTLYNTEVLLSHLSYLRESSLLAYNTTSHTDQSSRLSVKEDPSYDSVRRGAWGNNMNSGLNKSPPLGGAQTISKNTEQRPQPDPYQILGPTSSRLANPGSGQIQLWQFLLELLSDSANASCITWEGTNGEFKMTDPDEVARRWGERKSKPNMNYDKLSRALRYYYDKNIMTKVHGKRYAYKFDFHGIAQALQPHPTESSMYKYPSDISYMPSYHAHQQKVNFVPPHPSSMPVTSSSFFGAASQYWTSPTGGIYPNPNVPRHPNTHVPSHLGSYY
The settings on record: protein: recombinant; tags: N-terminal GST; dsDNA, one strand shown. The method in brief: (§1)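 Sequencing on an Illumina NextSeq500 followed washing, crosslinking with 0.1% formaldehyde, proximity ligation (BsaI/T4 ligase, 1 h, 37 °C) and PCR amplification of pools that had been incubated for 30 min at room temperature with 200 nmole of a random double-stranded 16-mer DNA library in Tris/NaCl/DTT/glycerol buffer. Each pool held DNA-barcoded human transcription factors, expressed in yeast as GST fusions and captured on glutathione beads, plus a tag-only sample. Binding signal is a hexamer's read frequency for a factor divided by its frequency in the tag-only sample.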

A further test deals with T2, ELK1 (Homo sapiens, UniProt P19419 1-428).
T2 sequence: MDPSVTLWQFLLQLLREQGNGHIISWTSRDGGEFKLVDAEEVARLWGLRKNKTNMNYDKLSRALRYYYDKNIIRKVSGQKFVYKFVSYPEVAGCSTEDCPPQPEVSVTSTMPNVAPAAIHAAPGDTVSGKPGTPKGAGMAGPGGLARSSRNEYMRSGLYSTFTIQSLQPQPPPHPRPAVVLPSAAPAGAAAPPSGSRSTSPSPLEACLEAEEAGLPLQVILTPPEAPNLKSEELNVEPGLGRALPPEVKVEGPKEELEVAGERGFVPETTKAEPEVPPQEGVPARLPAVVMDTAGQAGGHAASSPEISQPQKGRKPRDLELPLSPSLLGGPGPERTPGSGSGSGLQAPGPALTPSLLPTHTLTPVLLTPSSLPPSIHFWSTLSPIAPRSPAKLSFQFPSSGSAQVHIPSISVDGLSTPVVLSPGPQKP
The note with it: protein: recombinant; tags: N-terminal GST; dsDNA, one strand shown. The method in brief:
as §1

The target of a further test is T3, GABPA (Homo sapiens, UniProt Q06546 1-454).
T3 sequence: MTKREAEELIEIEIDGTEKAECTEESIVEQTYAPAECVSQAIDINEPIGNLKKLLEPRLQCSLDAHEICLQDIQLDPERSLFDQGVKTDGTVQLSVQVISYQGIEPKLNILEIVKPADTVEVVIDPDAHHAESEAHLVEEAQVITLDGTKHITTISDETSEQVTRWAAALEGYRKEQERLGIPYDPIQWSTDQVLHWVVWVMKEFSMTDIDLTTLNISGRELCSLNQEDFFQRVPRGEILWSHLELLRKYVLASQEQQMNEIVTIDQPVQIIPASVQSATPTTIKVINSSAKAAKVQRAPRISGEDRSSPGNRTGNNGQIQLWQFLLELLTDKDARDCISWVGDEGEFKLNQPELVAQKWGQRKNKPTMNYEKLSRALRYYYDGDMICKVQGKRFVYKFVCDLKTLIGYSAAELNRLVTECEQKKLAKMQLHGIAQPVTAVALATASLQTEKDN
The settings on record: protein: recombinant; tags: N-terminal GST; dsDNA, one strand shown. The method in brief: as §1

In a further test the target is T4, ERG (Homo sapiens, UniProt P11308 1-479).
T4 sequence: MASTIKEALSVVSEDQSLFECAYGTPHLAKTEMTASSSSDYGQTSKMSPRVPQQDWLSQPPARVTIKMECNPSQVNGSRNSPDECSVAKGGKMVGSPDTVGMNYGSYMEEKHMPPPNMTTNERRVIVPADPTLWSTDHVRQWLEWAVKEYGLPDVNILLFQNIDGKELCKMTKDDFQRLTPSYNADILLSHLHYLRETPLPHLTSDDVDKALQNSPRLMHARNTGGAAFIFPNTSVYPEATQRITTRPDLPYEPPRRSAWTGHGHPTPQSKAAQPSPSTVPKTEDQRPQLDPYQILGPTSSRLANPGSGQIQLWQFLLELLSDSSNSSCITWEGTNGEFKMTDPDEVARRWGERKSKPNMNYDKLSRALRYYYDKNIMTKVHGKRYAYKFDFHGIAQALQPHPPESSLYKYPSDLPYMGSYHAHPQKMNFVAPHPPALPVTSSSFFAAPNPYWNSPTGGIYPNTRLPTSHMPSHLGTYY
The note with it: protein: recombinant; tags: N-terminal GST; dsDNA, one strand shown. The method in brief: as §1

The target in the next test is ELF1 (Homo sapiens, UniProt P32519 1-619). The settings on record: protein: recombinant; tags: N-terminal GST; dsDNA, one strand shown. The method in brief: as §1
ELF1, sequence (P32519 whole entry): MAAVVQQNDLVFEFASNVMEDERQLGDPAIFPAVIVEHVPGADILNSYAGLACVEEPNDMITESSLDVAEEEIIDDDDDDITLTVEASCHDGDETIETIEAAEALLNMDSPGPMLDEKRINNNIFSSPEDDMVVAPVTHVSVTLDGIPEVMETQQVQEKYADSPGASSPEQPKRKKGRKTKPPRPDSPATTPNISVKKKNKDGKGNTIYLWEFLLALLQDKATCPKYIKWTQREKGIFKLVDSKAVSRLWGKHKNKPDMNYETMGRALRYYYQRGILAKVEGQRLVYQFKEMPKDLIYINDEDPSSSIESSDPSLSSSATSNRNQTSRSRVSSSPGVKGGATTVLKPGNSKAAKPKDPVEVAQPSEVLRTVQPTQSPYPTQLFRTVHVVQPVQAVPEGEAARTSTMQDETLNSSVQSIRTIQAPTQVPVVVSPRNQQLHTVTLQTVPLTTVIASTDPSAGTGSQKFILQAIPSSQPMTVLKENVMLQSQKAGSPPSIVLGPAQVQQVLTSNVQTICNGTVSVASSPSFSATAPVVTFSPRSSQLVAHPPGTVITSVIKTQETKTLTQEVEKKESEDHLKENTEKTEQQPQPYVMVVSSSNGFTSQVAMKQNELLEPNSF
The target of another test is T5, EHF (Homo sapiens, UniProt Q9NZC4 1-300).
T5 sequence: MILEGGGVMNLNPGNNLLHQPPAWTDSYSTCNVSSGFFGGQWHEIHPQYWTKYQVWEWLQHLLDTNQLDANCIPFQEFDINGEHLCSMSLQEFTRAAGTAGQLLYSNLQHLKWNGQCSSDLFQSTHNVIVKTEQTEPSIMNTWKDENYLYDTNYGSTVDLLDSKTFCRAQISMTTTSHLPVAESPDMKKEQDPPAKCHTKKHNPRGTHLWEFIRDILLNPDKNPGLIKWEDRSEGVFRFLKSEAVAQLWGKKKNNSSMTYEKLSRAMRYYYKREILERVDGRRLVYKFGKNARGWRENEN
The note with it: protein: recombinant; tags: N-terminal GST; dsDNA, one strand shown. The method in brief: as §1

A further test addresses SPI1 (Homo sapiens, UniProt P17947 1-270). The settings on record: protein: recombinant; tags: N-terminal GST; dsDNA, one strand shown. The method in brief: as §1
The target in another test is SPIB (Homo sapiens, UniProt Q01892 1-262). The settings on record: protein: recombinant; tags: N-terminal GST; dsDNA, one strand shown. The method in brief:
as §1

The target of the next test is T6, ELK3 (Homo sapiens, UniProt P41970 1-407).
T6 sequence: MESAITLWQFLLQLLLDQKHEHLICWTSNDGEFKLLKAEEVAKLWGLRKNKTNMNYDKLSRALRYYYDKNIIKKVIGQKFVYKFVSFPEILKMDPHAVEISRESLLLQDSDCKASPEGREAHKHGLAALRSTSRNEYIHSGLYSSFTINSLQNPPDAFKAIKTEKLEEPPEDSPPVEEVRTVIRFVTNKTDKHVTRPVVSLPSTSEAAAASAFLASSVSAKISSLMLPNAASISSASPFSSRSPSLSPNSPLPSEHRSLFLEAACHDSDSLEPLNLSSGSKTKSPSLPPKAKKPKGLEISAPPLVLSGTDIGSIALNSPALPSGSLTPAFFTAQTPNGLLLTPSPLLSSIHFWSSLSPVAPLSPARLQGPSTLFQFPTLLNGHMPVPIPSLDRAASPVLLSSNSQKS
The note with it: protein: recombinant; tags: N-terminal GST; dsDNA, one strand shown. The method, boiled down:
as §1

Another test addresses T7, FEV (Homo sapiens, UniProt Q99581 1-238).
T7 sequence: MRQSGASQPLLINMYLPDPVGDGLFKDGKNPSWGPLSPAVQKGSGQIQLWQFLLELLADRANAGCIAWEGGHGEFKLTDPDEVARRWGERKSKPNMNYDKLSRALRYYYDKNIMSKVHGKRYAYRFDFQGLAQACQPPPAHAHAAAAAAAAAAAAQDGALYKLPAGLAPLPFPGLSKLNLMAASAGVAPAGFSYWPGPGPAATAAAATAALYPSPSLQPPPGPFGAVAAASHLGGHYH
The settings on record: protein: recombinant; tags: N-terminal GST; dsDNA, one strand shown. The method in brief: as §1

Another test has as its target ETV5 (Homo sapiens, UniProt P41161 1-510). The settings on record: protein: recombinant; tags: N-terminal GST; dsDNA, one strand shown. The method in brief: as §1
Another test concerns the target HSF1 (Homo sapiens, UniProt Q00613 1-529). The settings on record: protein: recombinant; tags: N-terminal GST; chain copies: 3; dsDNA, one strand shown. The method in brief:
as §1

The next test addresses T8, SPIC (Homo sapiens, UniProt Q8N5J4 1-248).
T8 sequence: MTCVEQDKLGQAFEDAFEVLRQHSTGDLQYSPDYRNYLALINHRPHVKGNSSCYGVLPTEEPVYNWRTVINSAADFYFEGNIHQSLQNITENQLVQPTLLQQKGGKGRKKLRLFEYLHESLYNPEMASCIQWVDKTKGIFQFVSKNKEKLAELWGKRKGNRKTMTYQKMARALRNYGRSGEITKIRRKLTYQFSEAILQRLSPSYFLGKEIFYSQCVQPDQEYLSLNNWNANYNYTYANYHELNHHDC
The settings on record: protein: recombinant; tags: N-terminal GST; dsDNA, one strand shown. The method in brief:
as §1

The target in the next test is ELF4 (Homo sapiens, UniProt Q99607 1-663). The settings on record: protein: recombinant; tags: N-terminal GST; dsDNA, one strand shown. The method in brief: as §1
ELF4, sequence (Q99607 whole entry): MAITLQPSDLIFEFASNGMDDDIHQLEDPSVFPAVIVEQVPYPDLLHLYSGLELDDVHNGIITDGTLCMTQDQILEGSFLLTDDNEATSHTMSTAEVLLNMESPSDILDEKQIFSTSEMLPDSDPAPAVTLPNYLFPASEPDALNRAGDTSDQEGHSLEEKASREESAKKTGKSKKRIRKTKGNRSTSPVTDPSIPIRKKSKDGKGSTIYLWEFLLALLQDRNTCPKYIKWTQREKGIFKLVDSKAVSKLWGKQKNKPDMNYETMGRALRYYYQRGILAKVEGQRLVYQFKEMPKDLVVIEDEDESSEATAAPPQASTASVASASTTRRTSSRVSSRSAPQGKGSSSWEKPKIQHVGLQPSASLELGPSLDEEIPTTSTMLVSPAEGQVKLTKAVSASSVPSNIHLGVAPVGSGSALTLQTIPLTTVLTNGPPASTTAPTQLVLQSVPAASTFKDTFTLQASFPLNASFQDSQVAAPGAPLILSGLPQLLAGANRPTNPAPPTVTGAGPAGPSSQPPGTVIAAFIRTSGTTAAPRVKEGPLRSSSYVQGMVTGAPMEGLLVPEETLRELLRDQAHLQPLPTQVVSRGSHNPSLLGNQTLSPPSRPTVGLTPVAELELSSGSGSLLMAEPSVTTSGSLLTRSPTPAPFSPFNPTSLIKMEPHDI
The next test deals with T9, ELK4 (Homo sapiens, UniProt P28324-2 1-405).
T9 sequence: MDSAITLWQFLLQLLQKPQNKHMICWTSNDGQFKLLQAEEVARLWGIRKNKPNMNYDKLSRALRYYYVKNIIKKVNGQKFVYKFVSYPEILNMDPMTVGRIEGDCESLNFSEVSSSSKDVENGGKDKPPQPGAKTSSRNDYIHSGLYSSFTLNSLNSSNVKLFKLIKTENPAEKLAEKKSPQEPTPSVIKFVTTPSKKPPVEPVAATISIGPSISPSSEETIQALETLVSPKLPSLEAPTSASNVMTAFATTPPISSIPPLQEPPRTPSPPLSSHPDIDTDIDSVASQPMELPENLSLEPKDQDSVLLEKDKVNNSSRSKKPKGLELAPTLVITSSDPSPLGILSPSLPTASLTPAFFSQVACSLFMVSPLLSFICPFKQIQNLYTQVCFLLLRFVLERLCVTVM
The settings on record: protein: recombinant; tags: N-terminal GST; dsDNA, one strand shown. The method, boiled down: as §1

The next test addresses T10, ETV2 (Homo sapiens, UniProt O00321 1-342).
T10 sequence: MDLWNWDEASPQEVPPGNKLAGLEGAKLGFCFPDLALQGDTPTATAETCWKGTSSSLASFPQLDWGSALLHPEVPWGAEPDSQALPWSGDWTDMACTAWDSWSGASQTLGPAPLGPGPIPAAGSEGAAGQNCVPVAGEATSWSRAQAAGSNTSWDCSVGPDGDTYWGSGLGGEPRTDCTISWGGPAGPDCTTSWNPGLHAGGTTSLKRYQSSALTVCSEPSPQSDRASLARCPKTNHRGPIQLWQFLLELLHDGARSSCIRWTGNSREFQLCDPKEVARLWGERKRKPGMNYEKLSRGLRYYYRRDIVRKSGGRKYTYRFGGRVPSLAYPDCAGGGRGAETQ
The note with it: protein: recombinant; tags: N-terminal GST; dsDNA, one strand shown. The method, boiled down: as §1

The target of another test is T11, ELF3 (Homo sapiens, UniProt P78545 1-371).
T11 sequence: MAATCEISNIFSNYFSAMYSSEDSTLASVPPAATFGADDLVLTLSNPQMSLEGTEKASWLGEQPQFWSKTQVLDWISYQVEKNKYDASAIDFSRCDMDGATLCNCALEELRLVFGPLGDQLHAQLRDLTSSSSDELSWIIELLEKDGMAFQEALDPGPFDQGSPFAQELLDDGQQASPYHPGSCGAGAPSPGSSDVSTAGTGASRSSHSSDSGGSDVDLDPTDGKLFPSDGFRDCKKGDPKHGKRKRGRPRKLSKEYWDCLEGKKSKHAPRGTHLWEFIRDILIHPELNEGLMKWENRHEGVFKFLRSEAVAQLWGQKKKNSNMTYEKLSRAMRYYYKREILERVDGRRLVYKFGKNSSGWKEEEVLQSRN
The note with it: protein: recombinant; tags: N-terminal GST; dsDNA, one strand shown. The method in brief:
as §1

For the next test, the target named is ETV1 (Homo sapiens, UniProt P50549 1-477). The settings on record: protein: recombinant; tags: N-terminal GST; dsDNA, one strand shown. The method in brief:
as §1

SPIB, sequence (Q01892 whole entry): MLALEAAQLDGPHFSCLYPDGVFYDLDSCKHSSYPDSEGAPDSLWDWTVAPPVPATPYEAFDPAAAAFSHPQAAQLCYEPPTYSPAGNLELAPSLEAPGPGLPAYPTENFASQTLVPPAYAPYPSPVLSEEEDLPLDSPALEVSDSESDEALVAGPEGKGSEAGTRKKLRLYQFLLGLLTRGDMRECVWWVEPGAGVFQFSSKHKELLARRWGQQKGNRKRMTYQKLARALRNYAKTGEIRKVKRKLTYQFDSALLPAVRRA
HSF1, sequence (Q00613 whole entry): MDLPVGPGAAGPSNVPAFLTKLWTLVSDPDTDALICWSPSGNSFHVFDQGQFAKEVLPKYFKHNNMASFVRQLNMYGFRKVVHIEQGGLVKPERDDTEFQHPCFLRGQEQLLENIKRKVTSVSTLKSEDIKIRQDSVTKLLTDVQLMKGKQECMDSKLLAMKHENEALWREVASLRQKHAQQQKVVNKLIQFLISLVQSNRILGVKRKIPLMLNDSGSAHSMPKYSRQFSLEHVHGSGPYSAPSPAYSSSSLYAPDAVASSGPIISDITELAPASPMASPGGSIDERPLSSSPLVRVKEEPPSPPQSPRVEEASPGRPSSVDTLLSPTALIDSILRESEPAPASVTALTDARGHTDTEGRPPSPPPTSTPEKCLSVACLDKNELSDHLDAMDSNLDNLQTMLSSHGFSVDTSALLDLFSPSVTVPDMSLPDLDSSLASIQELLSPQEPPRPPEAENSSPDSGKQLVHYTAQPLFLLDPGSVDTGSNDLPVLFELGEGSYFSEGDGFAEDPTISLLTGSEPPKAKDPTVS
ETV1, sequence (P50549 whole entry): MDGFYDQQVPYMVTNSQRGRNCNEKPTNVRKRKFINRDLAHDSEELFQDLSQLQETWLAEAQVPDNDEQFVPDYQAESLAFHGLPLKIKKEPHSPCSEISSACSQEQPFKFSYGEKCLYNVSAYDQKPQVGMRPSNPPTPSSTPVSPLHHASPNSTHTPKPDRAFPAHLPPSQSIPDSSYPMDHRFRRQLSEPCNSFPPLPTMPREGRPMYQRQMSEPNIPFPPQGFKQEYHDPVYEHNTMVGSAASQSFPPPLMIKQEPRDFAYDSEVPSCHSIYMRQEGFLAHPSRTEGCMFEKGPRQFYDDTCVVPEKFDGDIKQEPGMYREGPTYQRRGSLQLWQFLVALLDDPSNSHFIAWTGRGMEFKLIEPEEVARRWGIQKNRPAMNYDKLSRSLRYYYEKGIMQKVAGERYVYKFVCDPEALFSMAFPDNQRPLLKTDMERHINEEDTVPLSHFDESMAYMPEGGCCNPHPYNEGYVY
ETV5, sequence (P41161 whole entry): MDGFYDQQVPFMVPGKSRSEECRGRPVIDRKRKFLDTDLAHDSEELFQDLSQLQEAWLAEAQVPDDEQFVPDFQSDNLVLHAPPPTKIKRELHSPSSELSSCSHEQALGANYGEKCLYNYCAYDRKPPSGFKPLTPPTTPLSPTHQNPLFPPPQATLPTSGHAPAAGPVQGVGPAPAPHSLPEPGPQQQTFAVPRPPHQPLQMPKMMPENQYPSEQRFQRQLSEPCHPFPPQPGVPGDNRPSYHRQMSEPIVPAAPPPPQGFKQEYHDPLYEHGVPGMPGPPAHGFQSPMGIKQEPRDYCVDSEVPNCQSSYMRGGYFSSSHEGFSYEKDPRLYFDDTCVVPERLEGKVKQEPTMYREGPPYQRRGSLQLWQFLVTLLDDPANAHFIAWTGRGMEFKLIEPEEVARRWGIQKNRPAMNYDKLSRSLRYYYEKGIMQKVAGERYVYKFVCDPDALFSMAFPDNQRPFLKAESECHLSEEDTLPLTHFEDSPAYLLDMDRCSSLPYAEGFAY

Turning to CCGACA, the binding signal in the test with FLI1 is 1.2 fold enrichment (6-mer frequency, TF over GST control); with ELK1 it was 1.18 fold enrichment (6-mer frequency, TF over GST control); in the test with GABPA, 1.11 fold enrichment (6-mer frequency, TF over GST control); with ERG, 1.29 fold enrichment (6-mer frequency, TF over GST control); with ELF1, 1.27 fold enrichment (6-mer frequency, TF over GST control); with EHF, 1.21 fold enrichment (6-mer frequency, TF over GST control). For the same sequence, the binding signal with SPI1 is 1.24 fold enrichment (6-mer frequency, TF over GST control); with SPIB, 1.25 fold enrichment (6-mer frequency, TF over GST control); with ELK3, 1.16 fold enrichment (6-mer frequency, TF over GST control); in the test with FEV, 1.31 fold enrichment (6-mer frequency, TF over GST control); in the test with ETV5 it was 1.24 fold enrichment (6-mer frequency, TF over GST control); with HSF1, 1.03 fold enrichment (6-mer frequency, TF over GST control). The binding signal with SPIC was 1.34 fold enrichment (6-mer frequency, TF over GST control); in the test with ELF4 it was 1.13 fold enrichment (6-mer frequency, TF over GST control); in the test with ELK4 it was 1.14 fold enrichment (6-mer frequency, TF over GST control); with ETV2, 1.32 fold enrichment (6-mer frequency, TF over GST control); with ELF3, 1.18 fold enrichment (6-mer frequency, TF over GST control); with ETV1 it was 1.28 fold enrichment (6-mer frequency, TF over GST control).

(Values after paper PMC7862700, “An all-to-all approach to the identification of sequence-specific readers for epigenetic DNA modifications on cytosine”.)
